Test results reported in PubChem BioAssay (NCATS).
Results filed as inconclusive are left out. Where a call stands in place of a potency, no number is given. Unmarked numbers belong to inactive results. The source made the active and inactive calls. The call rests on the fitted dose curve; in most records, active means well fitted curve in the direction sought with a large enough effect; inconclusive means small, poorly fitted or top-dose-only effect, or another doubt; inactive means no such curve, though single readings can be large; an effect the other way counts as inactive or inconclusive.

Experiments:
HaCat = assay: Cytotoxic Profiling of Annotated Libraries Using Quantitative High-Throughput Screening (AID 1296008); settings: Five cell lines viability, CellTiter-Glo ATP luminescence, 48-72 h; max response: hits give low values; further: nearly all actives have a fitted effect of over 60% in size
Method in brief: (§1)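 Compounds were pin-transferred onto cells and incubated 48 or 72 hr at 37 degree Celsius, 95% humidity. CellTiter-Glo was added, plates sat 10 min at room temperature, then ATP-coupled luminescence was imaged as the viability read-out.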

KB-3-1 = assay: as above; settings: Five cell lines viability, CellTiter-Glo ATP luminescence, 48-72 h; max response: hits give low values
Method in brief: as §1

NIH3T3 = assay: as above; settings: Five cell lines viability, CellTiter-Glo ATP luminescence, 48-72 h; max response: hits give low values
Method in brief: as §1

C33A = assay: Primary qHTS to identify gynecologic anti-cancer compounds using libraries of approved drugs and bioactive compounds (AID 1345084); settings: Gynecologic cancer cell panel viability, ATPlite luminescence, 48 h; series mostly up to 57.5 µM; further: nearly all actives have a fitted effect of over 55% in size
Method in brief: (§2)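 Cell viability after 48 h drug treatment, ATPlite luminescence readout; five doses.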

CAOV3 = assay: as above; settings: Gynecologic cancer cell panel viability, ATPlite luminescence, 48 h; series mostly up to 57.5 µM
Method in brief: as §2

CASKI = assay: as above; settings: Gynecologic cancer cell panel viability, ATPlite luminescence, 48 h; series mostly up to 57.5 µM
Method in brief: as §2

Es-2 = assay: as above; settings: Gynecologic cancer cell panel viability, ATPlite luminescence, 48 h; series mostly up to 57.5 µM
Method in brief: as §2

HeLa = assay: as above; settings: Gynecologic cancer cell panel viability, ATPlite luminescence, 48 h; series mostly up to 57.5 µM
Method in brief: as §2

Hek293T = assay: as above; settings: Gynecologic cancer cell panel viability, ATPlite luminescence, 48 h, control line for the selectivity index; series mostly up to 57.5 µM
Method in brief: as §2

JEG-3 = assay: as above; settings: Gynecologic cancer cell panel viability, ATPlite luminescence, 48 h; series mostly up to 57.5 µM
Method in brief: as §2

OV90 = assay: as above; settings: Gynecologic cancer cell panel viability, ATPlite luminescence, 48 h; series mostly up to 57.5 µM
Method in brief: as §2
Potency means the concentration at half of the fitted maximal effect.

`COc1ccc(/C=C/C(=O)O[C@@H]2[C@@H](O)[C@@H](O)[C@H](O[C@@H]3C=C(CO)[C@H]4[C@H](O[C@@H]5O[C@H](CO)[C@@H](O)[C@H](O)[C@H]5O)OC=C[C@H]43)O[C@H]2C)cc1O` showed a max response (HaCat) of -15%, a max response (KB-3-1) of -14.4% and a max response (NIH3T3) of -43%. The Potency (C33A) was “inactive”, the Potency (CAOV3) was “inactive” and the Potency (CASKI) was “inactive”. The Potency (Es-2) was “inactive”, the Potency (HeLa) was “inactive” and the Potency (Hek293T) was “inactive”. The Potency (JEG-3) was “inactive” and the Potency (OV90) was “inactive”.

`O=C(/C=C/c1ccc(O)cc1)OC1[C@H](O)CC(O)(C(=O)O)C[C@H]1O` (stereo not given in full) showed a max response (HaCat) of 1.01%, a max response (KB-3-1) of 2.34% and a max response (NIH3T3) of -9.08%. The Potency (C33A) was “inactive”, the Potency (CAOV3) was “inactive” and the Potency (CASKI) was “inactive”. For the same compound, the Potency (Es-2) was “inactive”, the Potency (HeLa) was “inactive” and the Potency (Hek293T) was “inactive”. For the same compound, the Potency (JEG-3) was “inactive” and the Potency (OV90) was “inactive”.

With `C[C@@H]1O[C@@H](O[C@H]2[C@@H](OC(=O)[C@]34CCC(C)(C)CC3C3=CCC5[C@@]6(C)C[C@H](O)[C@H](O[C@@H]7O[C@H](C(=O)O)[C@@H](O)[C@H](O)[C@H]7O)[C@@](C)(C(=O)O)C6CC[C@@]5(C)[C@]3(C)CC4)OC[C@H](O)[C@@H]2O)[C@H](O)[C@H](O)[C@H]1O[C@@H]1OC[C@@H](O)[C@H](O)[C@H]1O` (stereo not given in full) the max response (HaCat) was -1.2%, the outcome (KB-3-1) was “inactive” and the max response (NIH3T3) was -0.698%. It also gave an activity change, negative = cytotoxicity (C33A) of 1.85% [at 11.6 µM], an activity change, negative = cytotoxicity (CAOV3) of 24.8% [at 11.6 µM] and an activity change, negative = cytotoxicity (CASKI) of 0.336% [at 11.6 µM]. The activity change, negative = cytotoxicity (Es-2) was -0.221% [at 11.6 µM], the activity change, negative = cytotoxicity (HeLa) was -0.61% [at 11.6 µM] and the activity change, negative = cytotoxicity (Hek293T) was -0.464% [at 11.6 µM]. For the same compound, the activity change, negative = cytotoxicity (JEG-3) was 3.02% [at 11.6 µM] and the activity change, negative = cytotoxicity (OV90) was 7.22% [at 11.6 µM].

`CC(=O)OC1/C(C)=C/C(=O)C(OC(C)=O)C(C)(C)/C=C/C(C)C(=O)C2(OC(C)=O)CC(C)C(OC(=O)c3ccccc3)C12` (stereo not given) was tested, and the max response (HaCat) was -9.17%, the outcome (KB-3-1) was “inactive” and the max response (NIH3T3) was -16.3%. For the same compound, the Potency (C33A) was “inactive”, the Potency (CAOV3) was “inactive” and the Potency (CASKI) was “inactive”. The Potency (HeLa) was “inactive”, the Potency (Hek293T) was “inactive” and the Potency (JEG-3) was “inactive”. The Potency (OV90) was “inactive”.

Compound `Cc1cc(C(N)=O)ccc1-n1c(CCC(=O)O)ccc1-c1ccc(-n2ccnc2)cc1` has a max response (HaCat) of -1.63%, a max response (KB-3-1) of 7.2% and a max response (NIH3T3) of -2.74%. The Potency (C33A) was “inactive”, the Potency (CAOV3) was “inactive” and the Potency (CASKI) was “inactive”. For the same compound, the Potency (Es-2) was “inactive”, the Potency (HeLa) was “inactive” and the Potency (Hek293T) was “inactive”. The Potency (OV90) was “inactive”.

For `COCCN1CCN(Cc2ccc(-c3n[nH]c4c3C(=O)c3c(NC(=O)NN5CCOCC5)cccc3-4)cc2)CC1`, the Potency (HaCat) was 231 nM (active), the Potency (KB-3-1) was 146 nM (active) and the Potency (NIH3T3) was 517 nM (active). The Potency (C33A) was “inactive”, the Potency (CAOV3) was “inactive” and the Potency (CASKI) was 282 nM (active). The Potency (Es-2) was 316 nM (active), the Potency (Hek293T) was 178 nM (active) and the Potency (JEG-3) was “inactive”. The Potency (OV90) was “inactive”.

`Cc1cc(N2CCN([C@@H]3CN[C@H](C(=O)N4CCSC4)C3)CC2)n(-c2ccccc2)n1` showed a max response (HaCat) of -10.6%, a max response (KB-3-1) of -12.3% and a max response (NIH3T3) of -22.8%. For the same compound, the Potency (C33A) was “inactive”, the Potency (CAOV3) was “inactive” and the Potency (CASKI) was “inactive”. For the same compound, the Potency (Es-2) was “inactive”, the Potency (HeLa) was “inactive” and the Potency (Hek293T) was “inactive”. For the same compound, the Potency (OV90) was “inactive”.

`Cc1nc([C@](C)(O)CO)sc1-c1cnc(N)c(O[C@H](C)c2cc(F)ccc2-n2nccn2)c1` was tested, and the Potency (HaCat) was 14600 nM (active), the Potency (KB-3-1) was 18400 nM (active) and the Potency (NIH3T3) was 2060 nM (active). The Potency (C33A) was “inactive”, the Potency (CAOV3) was “inactive” and the Potency (CASKI) was “inactive”. The Potency (Es-2) was “inactive”, the Potency (HeLa) was 8910 nM (active) and the Potency (JEG-3) was “inactive”.

In the case of `OCC(CO[C@@H]1O[C@H](CO)[C@@H](O)[C@H](O)[C@H]1O)c1ccc2c(c1)OCO2` (stereo not given in full), the max response (HaCat) is reported as 1.18%, the max response (KB-3-1) is reported as -7.72% and the max response (NIH3T3) is reported as -0.622%. The Potency (C33A) was “inactive”, the Potency (CAOV3) was “inactive” and the Potency (CASKI) was “inactive”. The Potency (Es-2) was “inactive”, the Potency (HeLa) was “inactive” and the Potency (Hek293T) was “inactive”. For the same compound, the Potency (JEG-3) was “inactive” and the Potency (OV90) was “inactive”.

With `CC(C)(O)/C=C/C1=CC(=O)[C@@](C)(O)C[C@H]1O` the max response (HaCat) was 4.28%, the max response (KB-3-1) was 7.85% and the max response (NIH3T3) was -2.07%. The Potency (C33A) was “inactive”, the Potency (CAOV3) was “inactive” and the Potency (CASKI) was “inactive”. The Potency (Es-2) was “inactive”, the Potency (HeLa) was “inactive” and the Potency (Hek293T) was “inactive”. For the same compound, the Potency (JEG-3) was “inactive” and the Potency (OV90) was “inactive”.

With `COC(=O)c1ccnc(-c2cc(C(=O)NCCc3ccccc3)ccn2)c1` the max response (HaCat) was 1.24%, the max response (KB-3-1) was 1.93% and the max response (NIH3T3) was 1.58%. The Potency (C33A) was “inactive”, the Potency (CAOV3) was “inactive” and the Potency (CASKI) was “inactive”. For the same compound, the Potency (Es-2) was “inactive”, the Potency (HeLa) was “inactive” and the Potency (Hek293T) was “inactive”. The Potency (OV90) was “inactive”.

`CC(/C=C/C1=CC2=CC(=O)C(C)(O)C(O)C2=CO1)=C\C(C)CCO` (stereo not given) was tested, and the max response (HaCat) was -24.3%, the max response (KB-3-1) was 4.06% and the max response (NIH3T3) was 0.418%. For the same compound, the Potency (C33A) was “inactive”, the Potency (CAOV3) was “inactive” and the Potency (CASKI) was “inactive”. The Potency (Es-2) was “inactive”, the Potency (HeLa) was “inactive” and the Potency (Hek293T) was “inactive”. For the same compound, the Potency (JEG-3) was “inactive” and the Potency (OV90) was “inactive”.

In the case of `COc1cc(O)cc(/C=C/c2ccc(O[C@@H]3O[C@H](CO)[C@@H](O)[C@H](O)[C@H]3O)cc2)c1`, the max response (HaCat) is reported as 0.534%, the outcome (KB-3-1) is reported as “inactive” and the max response (NIH3T3) is reported as 4.58%. The Potency (C33A) was “inactive”, the Potency (CAOV3) was “inactive” and the Potency (CASKI) was “inactive”. The Potency (Es-2) was “inactive”, the Potency (HeLa) was “inactive” and the Potency (Hek293T) was “inactive”. For the same compound, the Potency (OV90) was “inactive”.

With `CC1(C)CC[C@]2(C(=O)O[C@@H]3O[C@H](CO)[C@@H](O)[C@H](O)[C@H]3O)CC[C@]3(C)C(=CCC4[C@@]5(C)C[C@@H](O)[C@H](O)[C@@](C)(CO)C5CC[C@]43C)C2[C@@H]1O` (stereo not given in full) the max response (HaCat) was -9.78%, the outcome (KB-3-1) was “inactive” and the max response (NIH3T3) was 2.98%. The Potency (C33A) was “inactive”, the Potency (CAOV3) was “inactive” and the Potency (CASKI) was “inactive”. For the same compound, the Potency (HeLa) was “inactive”, the Potency (Hek293T) was “inactive” and the Potency (JEG-3) was “inactive”. The Potency (OV90) was “inactive”.
